Records with an inconclusive call do not appear. Active and inactive are the calls of the source. Unless noted, the call rests on the fitted dose curve; in most records, active means well fitted curve in the direction sought with a large enough effect; inconclusive means small, poorly fitted or top-dose-only effect, or another doubt; inactive means no such curve, though single readings can be large; an effect the other way counts as inactive or inconclusive.
What was measured:
[1] = Inducers of the Endoplasmic Reticulum Stress Response (ERSR) in human glioma: Validation (AID 504836); settings: human glioma cells, ER stress response reporter; series mostly up to 38.3 µM
In short: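 Stably transfected U87-MG glioma cells carrying a GRP78-based luciferase sensor; 16 h compound incubation. Luminescence end-point read 10 min after Bright-Glo addition at room temperature.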

[2] = qHTS for Inhibitors of the Functional Ribonucleoprotein Complex (vRNP) of Lassa (LASV) Arenavirus: LASV Primary Screen - GLuc reporter signal (AID 1347082; calls by dose curve; tested in HEK293 reporter line; further: nearly all actives have a fitted effect of over 60% in size); settings: LASV minigenome vRNP, Gaussia luciferase reporter; series mostly up to 57.5 µM
[3] = qHTS for Inhibitors of the Functional Ribonucleoprotein Complex (vRNP) of Lassa (LASV) Arenavirus: Viability assay - alamar blue signal for LASV Primary Screen (AID 1347083; calls by dose curve; tested in HEK293 reporter line; further: nearly all actives have a fitted effect of over 80% in size); settings: cell viability, alamar blue fluorescence (LASV minigenome counter-screen); series mostly up to 57.5 µM
[4] = qHTS for Inhibitors of the Functional Ribonucleoprotein Complex (vRNP) of Lymphocytic Choriomeningitis Arenaviruses (LCMV): Viability assay - alamar blue signal for LCMV Primary Screen (AID 1347085; calls by dose curve; tested in HEK293 reporter line; further: nearly all actives have a fitted effect of over 80% in size); settings: alamar blue viability counter-screen, LCMV vRNP screen cells; series mostly up to 57.5 µM
[5] = target: Nucleoprotein (Lymphocytic choriomeningitis virus (strain Armstrong)) (UniProt P09992); experiment: qHTS for Inhibitors of the Functional Ribonucleoprotein Complex (vRNP) of Lymphocytic Choriomeningitis Arenaviruses (LCMV): LCMV Primary Screen - GLuc reporter signal (AID 1347086; calls by dose curve; further: nearly all actives have a fitted effect of over 70% in size); settings: LCMV minigenome vRNP cell assay, Gaussia luciferase reporter; series mostly up to 57.5 µM
[6] = target: Arylsulfatase A (Homo sapiens) (UniProt P15289); experiment: qHTS screen for enhancers of Arylsulfatase A (ASA1): LOPAC Validation Assay (AID 720538); settings: ASA enzyme activity, LOPAC qHTS enhancer assay; series mostly up to 57.5 µM
In short: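 SV40-transformed skin fibroblasts from an MLD patient (ASA-I179S) were treated with compounds for 48h at 37 degree C, then lysed with 0.5mM pNCS final substrate for 14h at room temperature; NaOH stop, fluorescence read (Ex=525 nm; Em=598 nm).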

Measured: Potency

Chain of Nucleoprotein (Lymphocytic choriomeningitis virus (strain Armstrong)) (P09992 whole entry, looked up): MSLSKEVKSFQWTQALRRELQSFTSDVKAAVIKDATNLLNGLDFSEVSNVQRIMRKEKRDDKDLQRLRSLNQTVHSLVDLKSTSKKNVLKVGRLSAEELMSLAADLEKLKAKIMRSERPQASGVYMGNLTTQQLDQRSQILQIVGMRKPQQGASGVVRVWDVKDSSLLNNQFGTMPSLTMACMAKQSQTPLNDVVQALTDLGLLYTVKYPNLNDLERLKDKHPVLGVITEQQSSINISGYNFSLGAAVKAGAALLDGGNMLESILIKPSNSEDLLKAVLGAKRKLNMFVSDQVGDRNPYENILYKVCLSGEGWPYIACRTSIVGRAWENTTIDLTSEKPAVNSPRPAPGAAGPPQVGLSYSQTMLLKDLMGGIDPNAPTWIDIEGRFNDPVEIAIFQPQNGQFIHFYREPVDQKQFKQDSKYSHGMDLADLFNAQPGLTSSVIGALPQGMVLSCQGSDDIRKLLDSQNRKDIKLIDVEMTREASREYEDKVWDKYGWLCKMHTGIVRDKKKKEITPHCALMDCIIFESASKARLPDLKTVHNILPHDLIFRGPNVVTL
Chain of Arylsulfatase A (Homo sapiens) (P15289 whole entry, looked up): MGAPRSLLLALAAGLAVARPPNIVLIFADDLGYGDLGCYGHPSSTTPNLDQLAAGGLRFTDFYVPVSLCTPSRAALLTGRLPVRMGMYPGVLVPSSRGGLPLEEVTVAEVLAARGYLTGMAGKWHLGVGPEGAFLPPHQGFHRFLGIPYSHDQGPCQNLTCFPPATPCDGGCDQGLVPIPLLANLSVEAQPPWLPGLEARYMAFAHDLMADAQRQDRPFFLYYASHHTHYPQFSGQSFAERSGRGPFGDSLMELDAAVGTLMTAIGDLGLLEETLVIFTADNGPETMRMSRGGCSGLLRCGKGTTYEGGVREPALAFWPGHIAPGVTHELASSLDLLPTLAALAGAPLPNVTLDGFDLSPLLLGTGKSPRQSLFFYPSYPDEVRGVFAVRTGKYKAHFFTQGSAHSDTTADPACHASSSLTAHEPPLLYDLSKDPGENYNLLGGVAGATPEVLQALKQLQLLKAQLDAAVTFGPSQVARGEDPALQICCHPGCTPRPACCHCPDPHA

CN1Cc2sccc2C(c2ccc(O)c(O)c2)C1 (stereo unspecified)
not listed: [6]
inactive: all other assays above

O=c1[nH]c(=S)[nH]c(-c2ccccc2)c1Cc1c(O)ccc2ccccc12
not listed: [6]
inactive: all other assays above

CC(=O)O[C@H]1C[C@@H]2CC[C@@H]3[C@H](CC[C@@]4(C)[C@H]3C[C@H]([N+]3(C)CCCCC3)[C@@H]4OC(C)=O)[C@@]2(C)C[C@@H]1[N+]1(C)CCCCC1
inactive: all assays above

N[C@H](C(=O)O)[C@H]1C[C@@H]1C(=O)O
not listed: [6]
inactive: all other assays above

— PubChem BioAssay (NCATS)
